According to PubChem BioAssay AID1209 (Sanford-Burnham Center for Chemical Genomics, 2008):
The whole screen tested about 190,000 compounds, of which about 810 (0.43%) were called active. Rule as the data show it: active = inhibition above about 50%; inactive = the rest. The sample as a whole holds a higher share of actives than the screen did.

Target: Mannose-6-phosphate isomerase (Homo sapiens) (UniProt P34949)
Assay: MPI enzyme activity inhibition – biochemical, fluorescence intensity, coupled assay, primary screen (AID 1209);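 also: plate controls were DMSO vehicle for no effect and wells lacking substrate for full effect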
Settings: purified PMI enzyme, at 20 µM, active compounds read high

Chain of Mannose-6-phosphate isomerase (Homo sapiens) (P34949 whole entry, looked up): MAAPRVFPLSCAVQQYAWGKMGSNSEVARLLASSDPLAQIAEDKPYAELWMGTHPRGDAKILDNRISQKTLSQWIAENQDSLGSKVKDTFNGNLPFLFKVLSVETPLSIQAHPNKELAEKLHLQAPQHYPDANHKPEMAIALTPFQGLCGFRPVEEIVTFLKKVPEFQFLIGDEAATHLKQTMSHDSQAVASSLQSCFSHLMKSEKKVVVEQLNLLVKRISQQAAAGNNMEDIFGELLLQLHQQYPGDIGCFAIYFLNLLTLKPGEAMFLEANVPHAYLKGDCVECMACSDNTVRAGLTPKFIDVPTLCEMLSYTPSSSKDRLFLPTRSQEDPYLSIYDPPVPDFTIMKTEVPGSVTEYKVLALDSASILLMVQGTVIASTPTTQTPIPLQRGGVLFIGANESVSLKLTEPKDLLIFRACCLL

Row | SMILES | inhibition
1 | COc1cc(C(=O)OCC(=O)Nc2c(F)c(F)c(F)c(F)c2F)cc(OC)c1OC | -2.4% (inactive)
2 | CC(=O)c1cc2c(=O)c3cc(C)ccc3oc2nc1C | 3.2% (inactive)
3 | Cc1nnc(N/N=C/c2ccc(-c3ccccc3F)o2)n1N | -38.4% (inactive)
4 | CN(C)c1cccc(C(=O)OCC(=O)Nc2nccs2)c1 | -1.5% (inactive)
5 | CN(CCO)c1cc(N2CCC3(CC2)OCCO3)c2nonc2c1[N+](=O)[O-] | 6% (inactive)
6 | O=C(O)CCCC(=O)Nc1ccc(OCc2nc3ccccc3s2)cc1 | 58.3% (active)
7 | Cc1nn(Cc2ccc(Cl)cc2)c(C)c1NC(=O)c1noc2c1CCCCC2 | 15.5% (inactive)
8 | CCOC(=O)C1CCCN(C(=O)Cn2nc(Cc3cccnc3)c3ccccc3c2=O)C1 (centres undefined) | 5.7% (inactive)
9 | N#CCCn1cc(C(=O)O)c(-c2cc3ccccc3o2)n1 | -2.3% (inactive)
10 | CCOc1ncccc1C(=O)OCC(=O)c1cc(OC)ccc1OC | -1.1% (inactive)
11 | O=C(Nc1cc(S(=O)(=O)N2CCOCC2)ccc1O)c1ccc2c(c1)S(=O)(=O)c1ccccc1C2=O | 46.3% (inactive)
12 | CCOC(=O)c1cc(-c2ccccc2)sc1NC(=O)c1cc(OC)c(OC)c(OC)c1 | 13% (inactive)
13 | CC(=O)N1CCc2c(sc(NC(=O)c3ccc([N+](=O)[O-])o3)c2C#N)C1 | 59% (active)
14 | COc1ccc(N2C(=O)CC(Sc3ncn[nH]3)C2=O)c(OC)c1 (centres undefined) | 73.4% (active)
15 | CCc1ccc(S(=O)(=O)/N=C2\C=CC(=O)c3ccccc32)cc1 | 6.9% (inactive)
16 | Cc1nn(C)c(C)c1N1C(=O)c2cccc3c(Br)ccc(c23)C1=O | -0.5% (inactive)
17 | Cc1cccc(/C(N)=N/OC(=O)C23CC4CC(CC(C4)C2)C3)c1 | 9% (inactive)
18 | Oc1ccc(/C=N/NC(=S)Nc2cccnc2)c(O)c1 | -1.2% (inactive)
19 | COc1ccc(NS(=O)(=O)c2ccc(N3CCCC3)c(NC(=S)Nc3cccc(S(=O)(=O)N(C)C)c3)c2)cc1 | 69.9% (active)
20 | O=C1CN(C(=O)CSc2nc(-c3ccccc3)cs2)c2ccccc2N1 | -3.1% (inactive)
21 | Cc1cc(C)n(-c2nc3ccccc3n3cnnc23)n1 | -2.9% (inactive)
22 | O=c1oc2cc(OCc3ccc(C(F)(F)F)cc3)ccc2cc1-c1ccccn1 | -7% (inactive)
23 | Cc1ccsc1C=C1C(=O)c2ccccc2C1=O | 1.2% (inactive)
24 | CCOC(=O)c1cc(C(C)=O)c(=O)[nH]c1C | 2.7% (inactive)
25 | C[N+]1(CC(O)COCC2COc3ccccc3O2)CCOCC1 (centres undefined) | 66.2% (active)
26 | O=C(CCc1nnc(COc2ccccc2)o1)NCc1ccc(Cl)s1 | 5.4% (inactive)

Row | SMILES | inhibition
27 | Cc1cnccc1CN(C)Cc1cn(C)nc1-c1ccc(Oc2ccccc2)cc1 | 14.4% (inactive)
28 | Cc1nc2sc(C(c3cccc(F)c3)N3CC(C)OC(C)C3)c(O)n2n1 (centres undefined) | -12.7% (inactive)
29 | CN(C)/N=C/c1c(O)ccc2ccccc12 | 31.9% (inactive)
30 | Oc1ccccc1C1=Nc2ncnn2C(c2ccccc2)C1 (centres undefined) | -40.5% (inactive)
31 | O=c1cc(-c2ccccc2Cl)oc2cccc(O)c12 | -9.9% (inactive)
32 | CCOC(=O)C1C(c2ccc(O)c(O)c2)NC(=S)NC1(O)C(F)(F)F (centres undefined) | 61.7% (active)
33 | CN1/C(=N\O)c2cccc3cccc1c23 | 5.7% (inactive)
34 | COc1ccc(/C=N/NC(=S)SC)cc1OC | 12.8% (inactive)
35 | COc1ccc(C2CC(=O)N3CN(Cc4ccco4)CSC3=C2C#N)cc1 (centres undefined) | 59.1% (active)
36 | COc1cccc(NC(=O)c2cccnc2)c1 | 8.6% (inactive)
37 | O=C(CCn1c(=S)oc2ccccc21)Nc1cccc(F)c1 | -10.5% (inactive)
38 | CCN(CC)c1ccc(NC(=O)c2ccccc2)cc1S(=O)(=O)Nc1ccccc1OC | 30.8% (inactive)
39 | COc1ccc(Br)cc1C1CC(=O)N2CN(C)CSC2=C1C#N (centres undefined) | 27.6% (inactive)
40 | COc1ccc(-c2nc3ccccc3c(=O)n2NC(=S)N(C)C)cc1 | 57.4% (active)
41 | S=C(NCCN1CCOCC1)N/N=C/c1ccccc1 | 2% (inactive)
42 | O=C(NCc1cccs1)c1cccc(Nc2nc3ccc(Br)cc3[nH]2)c1 | 15.4% (inactive)
43 | CN(C)NC(=S)Nc1ccc2nc(-c3ccccn3)c(-c3ccccn3)nc2c1 | -8.4% (inactive)
44 | O=S1(=O)NC(=NCCc2ccccn2)c2ccccc21 | -7.8% (inactive)
45 | COc1ccc(Cl)cc1Nc1ncnc2sc(C)c(S(=O)(=O)N3CCC(C)CC3)c12 | 5.4% (inactive)
46 | c1ccc2[nH]c(SN3CCOCC3)nc2c1 | 94.5% (active)
47 | Cc1ccc2c(c1)/C(=N/N1C(=O)c3ccccc3C1=O)C(=O)N2 | -2.2% (inactive)
48 | COc1ccc(Cc2nnc(NC(=O)c3c(-c4ccccc4)noc3C)s2)cc1 | 12.3% (inactive)
49 | O=C(CCN1CCCC1Cc1ccccc1)c1ccc2c(c1)OCCO2 (centres undefined) | 50.8% (active)
50 | Oc1ccccc1C(=S)N1CCN(c2cccc(Cl)c2)CC1 | 22.1% (inactive)
51 | N#CCCN(C(=O)CSc1ccc2c(c1)OCCO2)c1ccccc1 | 3.1% (inactive)
52 | OC(COCC1COc2ccccc2O1)CN1CCN(c2ccccc2)CC1 (centres undefined) | 1.8% (inactive)

Row | SMILES | inhibition
53 | Cc1ccc(-c2cn3c(n2)SCC3)cc1 | -3.8% (inactive)
54 | O=C1c2ccccc2C(=O)c2c1oc(C(F)(F)F)c2C(=O)c1ccccc1 | -31.5% (inactive)
55 | C/C(=N\NC(N)=S)C1C2C3CC4C5CC(C42)C1C53 (centres undefined) | 0.3% (inactive)
56 | CC(NC(=O)NC12CC3CC(CC(C3)C1)C2)c1ccc2c(c1)OCO2 (centres undefined) | -7.3% (inactive)
57 | Cc1ncc(CO)c(/C=N/NC(=O)c2ccc(O)cc2)c1O | 3.5% (inactive)
58 | C(=Nc1cccc2c(N=Cc3ccco3)cccc12)c1ccco1 | 82.9% (active)
59 | C=C(C)CNC(=S)Nc1cccc2cnccc12 | 14.2% (inactive)
60 | CSC1=N/C(=C\c2cccc(F)c2)C(=O)S1 | -4.9% (inactive)
61 | Cc1csc(NC(=O)C2CCCN(S(=O)(=O)c3ccc4c(c3)oc(=O)n4C)C2)n1 (centres undefined) | 13.4% (inactive)
62 | O=C(OCC(CO)OC(CO)n1ccc(=O)[nH]c1=O)c1ccccc1 (centres undefined) | 7.7% (inactive)
63 | CC(C)OC(=O)c1cccc(C(=O)Oc2ccccc2)n1 | -3.1% (inactive)
64 | COC(=O)[C@@H](NC(=O)N(C1CCCCC1)C1CCCCC1)C(C)C | -2.2% (inactive)
65 | COc1ccc(/C=N/NC(=O)c2nn(-c3ccccc3)c(=O)c3c(N)scc23)cc1 | 60.7% (active)
66 | CC1CCCCN1Cc1c(O)ccc2c(=O)c(-c3nc4ccccc4s3)c(N)oc12 (centres undefined) | 58% (active)
67 | O=S(=O)(Nc1cc(Sc2cccc3cccnc23)c(O)c2ccccc12)c1ccc(F)cc1 | 2.1% (inactive)
68 | O=C(/C=C/c1ccco1)N1CCN(S(=O)(=O)/C=C/c2ccccc2)CC1 | -3.5% (inactive)
69 | S=c1nc(-c2ccccc2)n(CCCn2ccnc2)c2c1CCCC2 | 1.7% (inactive)
70 | COc1ccccc1NC(=O)Cc1csc(NC(=O)c2ccccc2)n1 | 5.9% (inactive)
71 | CCOC(=O)c1c(NC(=O)CSc2nnc(Cc3ccccc3)o2)sc(C(C)=O)c1C | 9.9% (inactive)
72 | O=C(Nc1cc(S(=O)(=O)N2CCOCC2)ccc1N1CCCC1)c1ccc2c(c1)S(=O)(=O)c1ccccc1C2=O | 61% (active)
73 | CCCc1cc(C(=O)Cc2ccc(C(=O)OCC)o2)c(O)cc1O | -21.9% (inactive)
74 | Oc1c(C(c2ccccc2)N2CCCCC2)sc2ncnn12 (centres undefined) | -8.5% (inactive)
75 | Oc1c(Cl)cc(Cl)c2c1NCCC2 | 61.2% (active)
76 | CCOC(=O)N1CCN(Cc2ccccc2Cl)CC1 | 4.4% (inactive)
77 | COc1cc2c(C#N)c(N3CCOCC3)nc(N)c2c(N)n1 | 28.9% (inactive)
78 | Cc1cc(=O)[nH]c(Nc2cccc(C(F)(F)F)c2)n1 | -10.3% (inactive)

Row | SMILES | inhibition
79 | Cc1ccc(S(=O)(=O)N2CCCC(C(=O)NCc3cccnc3)C2)cc1Cl (centres undefined) | 12.2% (inactive)
80 | COc1ccc(N2CCC(CNC(=S)Nc3cccc(OC)c3)C2)cc1 (centres undefined) | 29.7% (inactive)
81 | N=c1sccn1CC(=O)NCc1ccc(Cl)cc1Cl | -8.6% (inactive)
82 | COc1ccc(O)c(/C=N/c2sc(C)c(C)c2C#N)c1 | 53.8% (active)
83 | Cc1cc(C)nc(NC(=O)c2c(-c3c(Cl)cccc3Cl)noc2C)n1 | 9.1% (inactive)
84 | O=C1CNC(=O)N1CC(O)Cn1c2ccccc2c2ccccc21 (centres undefined) | 5.5% (inactive)
85 | Cc1ccc2cc(C(c3nnnn3C3CCCC3)N3CCOCC3)c(=O)[nH]c2c1C (centres undefined) | -2.5% (inactive)
86 | CCCOc1ccc(C2NC(=S)NC(C)=C2C(=O)c2ccccc2)cc1OC (centres undefined) | -34.6% (inactive)
87 | CO[C@H]1C=CO[C@@]2(C)Oc3c(C)c(O)c4c(O)c(c(C=NN5CCN(C6CCCC6)CC5)c(O)c4c3C2=O)NC(=O)C(C)=CC=C[C@H](C)[C@H](O)[C@@H](C)[C@@H](O)[C@@H](C)[C@H](OC(C)=O)[C@@H]1C | 50.8% (active)
88 | C[C@@H]1O[C@@H](OC[C@H]2O[C@@H](Oc3c(-c4ccc(O)c(O)c4)oc4cc(O)cc(O)c4c3=O)[C@H](O)[C@@H](O)[C@@H]2O)[C@H](O)[C@H](O)[C@H]1O | 50.3% (active)
89 | CCOc1ccc2nc(N(CCN(CC)CC)C(=O)c3cccc([N+](=O)[O-])c3)sc2c1 | 33.9% (inactive)
90 | O=C(CCN1CCC(c2ccccc2)C1)c1ccc2c(c1)OCCO2 (centres undefined) | 47.6% (inactive)
91 | COc1cc(C2CC(=O)N3CN(Cc4ccco4)CSC3=C2C#N)ccc1OCc1ccccc1 (centres undefined) | 50% (active)
92 | COCCN=c1scc(-c2cccs2)n1/N=C(\C)c1ccco1 | -16.8% (inactive)
93 | CCN(CC)C(=O)c1c(NC(=O)c2ccccc2)sc(C)c1C | -0.5% (inactive)
94 | O=C(O)c1cc(-c2ccc(/C=C3/SC(=S)N(Cc4ccccc4)C3=O)o2)ccc1Cl | -29.3% (inactive)
95 | C[N+]1=C(/C=C/Nc2ccccc2Cl)C(C)(C)c2ccccc21 | 78.4% (active)
96 | O=C(Oc1ccc(-c2cnc3ccccc3n2)cc1)c1ccco1 | 0.2% (inactive)
97 | O=[n+]1c2c(n([O-])c3cc(F)ccc31)CCCC2 | 5.7% (inactive)
98 | Cc1ccc(SCc2ccc(C(=O)NCc3ccncc3)cc2)cc1 | 0.9% (inactive)
99 | Cc1ccc(-n2c(O)c(C=NC3CCS(=O)(=O)C3)c3ccccc3c2=O)cc1 (centres undefined) | 5.7% (inactive)
100 | Cc1cc(C)cc(OCC(=O)Nc2cccc(-c3nc4ncccc4o3)c2)c1 | -1% (inactive)
101 | CCC(=O)Nc1cc2nn(-c3ccc(C)cc3)nc2cc1C | -2.8% (inactive)
102 | CCN1C(=O)C(F)(CC)C(=O)c2ccccc21 (centres undefined) | 2.2% (inactive)
103 | Cc1cccc2cc3c(nc12)SC(=NCC1CCCO1)N(Cc1ccco1)C3 (centres undefined) | 7.4% (inactive)
104 | COc1ccc(-n2c(COc3ccc(C)cc3)nnc2SCc2ccc(C#N)cc2)cc1 | 10.6% (inactive)
